Where “and” joins values, the source holds several entries; their conditions need not be identical. Equal entries are not always repeated. Screen size: about 370,000 compounds; about 3,100 (0.84%) were called active.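 How the source made its calls: active means inhibition above the mean of compounds lying between control limits plus 3 SD, set per campaign (cut at about 8.5% in these data); inactive means the rest.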 This excerpt belongs to a sample that is enriched for actives. Where a structure was tested more than once in an assay, its records may differ in their call.

The source of these data is PubChem BioAssay AID720648 (The Scripps Research Institute Molecular Screening Center, 2013).

For the experiment, the target named is Disintegrin and metalloproteinase domain-containing protein 17 (Homo sapiens) (UniProt P78536). The experiment in a line: inhibition of ADAM17 peptide cleavage – biochemical, QFRET, primary screen (AID 720648).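 Further: 0% = DMSO-only wells as the low control.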 Particulars: recombinant ADAM17, EDANS/DABCYL FRET peptide cleavage; at 6.95 µM; stronger effect = higher value.
Chain of Disintegrin and metalloproteinase domain-containing protein 17 (Homo sapiens) (P78536 215-824 limits assumed): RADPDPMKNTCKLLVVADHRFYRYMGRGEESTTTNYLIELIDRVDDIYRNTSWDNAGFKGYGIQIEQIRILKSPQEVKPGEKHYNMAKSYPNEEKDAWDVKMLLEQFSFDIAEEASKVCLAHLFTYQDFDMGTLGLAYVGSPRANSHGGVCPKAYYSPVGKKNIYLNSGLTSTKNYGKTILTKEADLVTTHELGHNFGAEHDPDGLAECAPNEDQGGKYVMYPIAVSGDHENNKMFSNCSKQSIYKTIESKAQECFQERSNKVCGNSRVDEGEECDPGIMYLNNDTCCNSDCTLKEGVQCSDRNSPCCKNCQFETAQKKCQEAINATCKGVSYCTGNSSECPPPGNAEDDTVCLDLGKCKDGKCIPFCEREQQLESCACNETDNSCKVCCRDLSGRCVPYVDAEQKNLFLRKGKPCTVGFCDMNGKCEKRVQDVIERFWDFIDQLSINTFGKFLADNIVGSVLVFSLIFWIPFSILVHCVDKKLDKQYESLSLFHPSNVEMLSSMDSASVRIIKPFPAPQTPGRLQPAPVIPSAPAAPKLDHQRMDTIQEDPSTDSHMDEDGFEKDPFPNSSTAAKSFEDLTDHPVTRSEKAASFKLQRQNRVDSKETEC
In general, inhibition refers to the change of the read-out against control, counted positive when it falls. In the case of `Cc1ccc2[nH]cc(CCNC(=O)C3CCCCC3)c2c1`, the inhibition is 0.5% (inactive).
To `CN(CCO)c1cccc2c1S(=O)(=O)N(Cc1cn(Cc3ccc(C(F)(F)F)cc3)nn1)Cc1ccccc1O2` belongs -1.94% (inactive).
As to `O=C(c1c[nH]c2ccccc12)N1CCC(Oc2cccnc2)CC1`, the inhibition was 1.77% (inactive).
With `O=C1NC(=O)C(c2ccc(Cl)cc2)N1` (stereo not given), the inhibition is 35.4% (active).
In the case of `N#CCC[C@H]1CC[C@]2(CCCN(Cc3ccc(Cl)cc3)C2)O1`, the inhibition was -4.85% (inactive).
In the case of `O=C(COC(=O)C1(c2ccc(F)cc2)CCCC1)N1CCNC1=O`, the inhibition was -6.77% (inactive).
To `CCC(Oc1ccccc1C)C(=O)Nc1ccc(S(=O)(=O)Nc2cc(C)on2)cc1` (stereo not given) belongs -4.21% (inactive); to `COC(=O)[C@@]12CCCCC=C1N(CCc1ccc(Cl)cc1)C(=O)[C@H]2CC(=O)NCc1ccc(OC)c(OC)c1`, -0.2% (inactive).
As to `Cc1cc(C)c(C#N)c(SCc2[nH]nc3c2C(c2ccccc2)C(C#N)=C(N)O3)n1` (stereo not given), the inhibition is 12.4% (active).
In the case of `O=C(CN1CCN(c2ncc(C(F)(F)F)cc2Cl)CC1)Nc1ccc2c(c1)OCO2`, the inhibition was -4.94% (inactive).
Turning to `COC(=O)N(C)C[C@@H]1OCc2cnnn2CCCC(=O)N([C@@H](C)CO)C[C@@H]1C`, the inhibition is 8.71% (active).
For the compound `CN(C(=O)c1cccc(NC(=O)Cc2cccc([N+](=O)[O-])c2)c1)C1CCCCC1`, the inhibition is 10.3% (active).
For `CC1Cc2ccccc2N1S(=O)(=O)c1cccc(C(=O)NCC(c2ccco2)N2CCCC2)c1` (stereo not given), the inhibition was -2.28% (inactive).
As for `CC1CC(=O)N(CC(=O)Nc2cccc(Cl)c2)c2ccccc2S1(=O)=O` (stereo not given), the inhibition was 0.03% (inactive).
Regarding `C=CCOc1ccc(/C=N/n2cncn2)cc1OC`, the inhibition is -11.9% (inactive).
For `O=C(CSc1nnc(Nc2ccccc2)s1)Nc1cccnc1Cl`, the inhibition was 8.69% (active).
In the case of `CCN1C(=O)C(CC(=O)Nc2cc(C)ccc2C)SC1=Nc1ccc(S(N)(=O)=O)cc1` (stereo not given), the inhibition is 9.07% (active).
`Nn1c(SCC(=O)N2c3ccccc3Sc3ccccc32)nnc1-c1n[nH]c2c1CCC2`: the inhibition was 5.84% (inactive).
With `CCCCC(=O)NNC(=S)NC(=O)C(c1ccccc1)c1ccccc1` the figure was 1.95% (inactive); with `CCOC(=O)c1csc(NC(=O)Nc2cccc(OC)c2)n1`, -0.26% (inactive).
As for `COC(=O)c1c(C)[nH]c(C(=O)NCCc2ccc(S(N)(=O)=O)cc2)c1C`, the inhibition was -14.5% (inactive).
As to `COc1ccc(C#CCNCc2ccc(OC)cc2OC)cc1`, the inhibition was -5.67% (inactive).
To `COc1cc(/C=C/C(=O)n2cnc3ccccc32)cc(OC)c1OC` belongs -11.9% (inactive).
For the compound `CNC(=S)N/N=C/c1ccc(OCc2ccccc2)c(Br)c1`, the inhibition was -1.43% (inactive).
Consider `COc1ccc(C2C(C#N)=C(N)Oc3n[nH]c(C)c32)cc1CN1CCN(c2ccc(F)cc2)CC1` (stereo not given), for which the inhibition is 0.41% (inactive).
As for `COc1ccc(C2CC=C(C(=O)O)C(c3ccccc3F)N2S(=O)(=O)c2ccc(C)cc2)cc1OC` (stereo not given), the inhibition was -3.14% (inactive).
In the case of `Cn1nc(C(F)(F)F)c2cc(C(=O)N3CCOCC3)sc21`, the inhibition is -1.03% (inactive).
With `CCCCN1CCN(C(=O)c2ccc3c(c2)NC(=O)C(C)(C)O3)CC1` the figure was 1.41% (inactive).
Turning to `CCOc1ccccc1CNS(=O)(=O)c1cc(-c2cc(C)no2)ccc1C`, the inhibition is 10.2% (active).
As to `Cc1c(C(C)c2ccccc2O)[nH]c2ccccc12` (stereo not given), the inhibition was 4.61% (inactive).
For `O=C(OC12CCCN(C1)/C(=C/c1cccnc1)C2)C1CCCC1` (stereo not given), the inhibition was 1.56% (inactive).
With `O=C(COC(=O)c1ccccn1)NNC(=O)c1ccc(Br)cc1` the figure was 0.32% (inactive).
Take `CC(=O)NC(Cc1ccccc1)C(=O)NC1CCN(c2ncccc2[N+](=O)[O-])CC1` (stereo not given): the inhibition was -2.81% (inactive).
As to `O=C(NN1C(=O)C2C3C=CC(O3)C2C1=O)c1ccccc1` (stereo not given), the inhibition is 0.75% (inactive).
Turning to `O=C(NC1CCC1)c1ccc(C#Cc2cccc(F)c2)c[n+]1[O-]`, the inhibition is -5.18% (inactive).
To `Cc1ccccc1NC(=O)C1CCN(c2ncccn2)CC1` belongs -12.7% (inactive); to `COc1ccccc1C(=O)CSc1nnc(-c2ccccn2)n1-c1ccccc1`, -0.51% (inactive); to `CCn1c(=O)n2n(c1=O)[C@@]1(C=C3CCCC[C@H]32)N=C(NC(=O)c2ccccc2)N(Cc2ccccc2)[C@H]1Cc1ccccc1`, 5.91% (inactive).
For the compound `COc1ccc(CCNC(=O)C(=O)NCc2ccccc2C)cc1OC`, the inhibition was -2.04% (inactive).
As to `Cc1cc(NC(=O)c2ccccc2C)no1`, the inhibition was -1.75% (inactive).
In the case of `O=C(CSc1nnc(COc2ccccc2)n1Cc1ccco1)c1ccc2ccccc2c1`, the inhibition is 8.38% (inactive).
To `CCOc1ccc(N2C(=O)CC(N(CCc3ccc(OC)c(OC)c3)C(=S)Nc3ccccc3)C2=O)cc1` (stereo not given) belongs 9.32% (active) and 1.43% (inactive); to `CCCCNC(=O)C[C@@H]1C(=O)N(CCc2ccc(Cl)cc2)C2=CCCC[C@]21C(=O)OCC`, -1.53% (inactive); to `CCOC(=O)[C@@H]1[C@H]2COc3cc(OC)ccc3[C@@H]2N2C(=O)N(c3cccc(C)c3)C(=O)[C@@]12C`, -2.53% (inactive).
For the compound `COc1ccc(C(CCN(Cc2ccc(OC)c(OC)c2)C(=O)CCl)c2ccccc2)cc1` (stereo not given), the inhibition is 12.5% (active).
To `CN(C(N)=NC(=O)/C=C/c1ccccc1)C(C#Cc1ccccc1)Cc1ccccc1` (stereo not given) belongs 0.96% (inactive); to `CCOC(=O)C1CCN(C(=O)C(C)(C)NC(=O)Nc2ccccc2Cl)CC1`, -3.66% (inactive); to `O=S1(=O)c2c(cccc2N2CC[C@H](O)C2)O[C@@H]2CCN1C2`, -10.8% (inactive).
With `CCOC(=O)[C@]12CCCC3=C1N(CCC3)C(=O)[C@@H](CC(=O)N1CCSCC1)C2` the figure was 0.18% (inactive); with `Cc1ccc(Cn2cc(CN3[C@@H](CC(C)C)COc4ccc(Cl)cc4S3(=O)=O)nn2)cc1`, -0.49% (inactive).
